Gal4-VP16 FLuc = Gal4-VP16 reporter inhibition counter-screen | AID 2546 | hit rate 3.5% among 310,000 | Drosophila S2 Gal4-VP16 UAS-luciferase, luminescence, 20 h | Potency, µM (titrated, usually from 53.6 µM), without a hit: at the highest dose activity, negative = inhibition, actives largely listed as inhibitors;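 note: Gal4-VP16 expression switched on by copper sulfate through the metallothionein promoter; % is set by controls: 0 for no effect and ±100 for the full control effect; nearly all actives have a fitted effect of over 50% in size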
GLP-1R inv ag = acts as inverse agonist at human GLP-1 receptor. P43220. HEK293 GLP-1R CRE-luciferase, luminescence, 24 h; GLP-1R form is constitutively active. Potency, µM (top dose mostly 38.3 µM), inactives show at the highest dose activity change, negative = inhibition, most hits filed as inhibitors. hit rate 1.6% among 410,000; note: % is set by controls: 0 for no effect and ±100 for the full control effect; nearly all actives have a fitted effect of over 55% in size
Target sequence (P43220 whole entry, looked up): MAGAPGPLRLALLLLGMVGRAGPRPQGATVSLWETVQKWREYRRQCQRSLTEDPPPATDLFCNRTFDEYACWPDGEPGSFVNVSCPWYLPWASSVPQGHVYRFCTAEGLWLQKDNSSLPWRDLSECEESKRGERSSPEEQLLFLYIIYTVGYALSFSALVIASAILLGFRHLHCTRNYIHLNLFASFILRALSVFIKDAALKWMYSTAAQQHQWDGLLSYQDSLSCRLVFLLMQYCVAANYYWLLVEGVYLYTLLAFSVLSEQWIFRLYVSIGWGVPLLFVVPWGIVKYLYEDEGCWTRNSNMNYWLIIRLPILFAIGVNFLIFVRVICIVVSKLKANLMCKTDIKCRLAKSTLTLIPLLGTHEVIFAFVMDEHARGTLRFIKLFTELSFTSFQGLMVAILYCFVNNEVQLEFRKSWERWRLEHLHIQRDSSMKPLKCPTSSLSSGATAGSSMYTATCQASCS
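Seeding at 200 cells/uL, 12 h culture, 24 hr compound treatment, then luciferase reagent and a luminescence read; cells are HEK293 stably expressing a constitutively active GLP-1R plus cAMP-responsive luciferase.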
GLP-1R agonist = agonists of human GLP-1 receptor. P43220. HEK293 GLP-1R CRE-luciferase, luminescence, 4-6 h; cells express a hypersensitive GLP-1R form. Potency, µM (titrated, usually from 45.6 µM), for inactives: at the highest dose activation, usual class: activators. hit rate 0.007% among 380,000; note: % of control where 0% means no effect
GLP1R cytotox = cytotoxicity in counter-screen for GLP-1R inverse agonists. HEK293 cAMP-luciferase reporter cells, luminescence, 24 h. Potency, µM (titrated, usually from 38.3 µM), without a hit: top-dose activity change, negative = inhibition, hits mostly inhibitors. hit rate 0.13% among 410,000;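 note: loss of luciferase light is scored as toxicity; % is set by controls: 0 for no effect and ±100 for the full control effect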
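Cells in DMEM/10% Nu serum/1% pen-strep, 1536-well format. Pre-incubated 12 h, dosed with 23 nL compound, incubated a further 24 h. Luciferase detection, 12 min at room temp, luminescence.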
RORg inh = ROR gamma (mouse) transcription inhibition. hit rate 5.4% among 310,000. P51450. AID 2551. Drosophila S2 Gal4-RORgamma UAS-luciferase reporter, 20 h. Potency, µM (doses to about 53.6 µM), inactives show top-dose activity change, negative = inhibition, actives largely listed as inhibitors; note: % is set by controls: 0 for no effect and ±100 for the full control effect; nearly all actives have a fitted effect of over 60% in size
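Stable Schneider cell line, Gal4 DNA-binding domain fused to ROR gamma, UAS-luciferase. Cmpd 1 hr RT → CuSO4 700 uM final → 20 hr RT → luciferase reagent 10 min → luminescence.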
The depositor's hits bear a star; ? = inconclusive; · = not tested or not shown; [ ] = remark or other dose. A selection: hits, their analogues and other compounds. The true share with any hit is near 5.9%. Calls come from the whole dose curve; as a rule, active = well fitted curve in the direction sought with a large enough effect; inconclusive = small, poorly fitted or top-dose-only effect, or another doubt; inactive = no such curve, though single readings can be large; an effect the other way counts as inactive or inconclusive. Potency is the fitted concentration of half-maximal effect.

SMILES | Gal4-VP16 FLuc | GLP-1R inv ag | GLP-1R agonist | GLP1R cytotox | RORg inh
O=C(Nc1ccc(N2CCCC2)c(Cl)c1)c1ccc2c(c1)OCCO2 | · | ? | 1% | -26% | ·
CS(=O)(=O)Nc1ccc(Cc2ccc(NS(C)(=O)=O)cc2)cc1 | ? | ? | -7% | -7% | 36%
FC(F)Oc1ccc(/C=N/n2c(Cc3ccc(Br)cc3)n[nH]c2=S)cc1 | ? | -13% | 29% | 8% | 8.9µM*
N/C(Cc1ccc(Cl)cc1Cl)=N\OC(=O)Cc1cccs1 | -10% | ? | 6% | 20% | 34%
Cc1cc2oc(C(=O)Nc3cccc(-c4nc5ccccc5o4)c3)c(C)c2cc1Cl | · | -3% | · | -3% | ·
CC(C)NC(=O)N1CC2(CCN(C(=O)c3cccn3C)CC2)C1 | -6% | · | · | · | -12%
CCCCCc1n[nH]c2c1CCCC2 | -26% | ? | 17% | 4% | 10µM*
CC1C(=O)OC2CC34C5CC(C(C)(C)C)C36C(OC(=O)C6O)OC4(C(=O)O5)C21O (configuration not stated) | -10% | · | · | · | -1%
N#CCCn1c(=O)c(-c2ccccc2)nc2cnc(Oc3ccccc3)nc21 | -6% | · | · | · | 2%
S=C1NCN(C2CCCCC2)CN1c1ccccc1 | ? | -13% | -3% | -22% | 22µM*
O=C1C=C(Nc2ccccc2)C(=O)c2ccccc21 | ? | 0% | 25% | -9% | ?
CC1=CC2C(=O)c3cccc(O)c3C(=O)C2C(O)=C1 (configuration not stated) | 2% | · | · | · | 28%
Cc1ccc(C(=O)NCCc2ccccc2)cc1 | 4µM* | ? | -6% | 4% | 4.5µM*
S=C(NCCSCc1ccc(Cl)cc1)Nc1ccccc1 | 11µM* | ? | -11% | ? | 2.5µM*
O=C(CC(Nc1cccc(Cl)c1Cl)C(=O)OCC(=O)c1cccs1)c1ccccc1 (configuration not stated) | -10% | ? | -3% | -24% | 20%
O=C(NNC1=Nc2cc([N+](=O)[O-])ccc2OC1)c1ccccc1Cl | -19% | 4% | 0% | -14% | 1µM*
CN(C)c1ccc(N=NS(=O)(=O)O)cc1 | 0% | · | -2%[96 µM] | · | -6%
O=C(CSc1cccc2cccnc12)Nc1ccc(S(=O)(=O)N2CCOCC2)cc1 | ? | ? | 12% | ? | 5.6µM*
COCC(C)NC(=O)NC1(C(F)(F)F)Oc2ccc(Cl)cc2O1 (configuration not stated) | 11µM* | ? | -8% | -24% | 10µM*
Cc1cccc(N(CC(O)Cn2c3ccccc3c3ccccc32)S(=O)(=O)c2ccc(F)cc2)c1 (configuration not stated) | · | 13µM* | · | ? | ·
O=C(CS(=O)Cc1ccco1)NCC=CCOc1cc(CN2CCCCC2)ccn1 (configuration not stated) | -6% | · | -1% | · | 27%
O=C(Nc1nc2ccccc2s1)c1cnccn1 | 5µM* | -26% | -4% | -7% | 3.2µM*
Cc1ccc(C(C)NC(=S)NC2CCCCC2)cc1C (configuration not stated) | 4µM* | · | · | · | 2.5µM*
COc1cc2c(cc1OC)CN(C(=S)Nc1ccccc1Cl)CC2 | -13% | ? | -3% | -25% | ?
COc1cc(C2c3c(oc4ccc(F)cc4c3=O)C(=O)N2Cc2ccc3c(c2)OCO3)ccc1O (configuration not stated) | · | 6% | · | 0% | ·
SMILES | Gal4-VP16 FLuc | GLP-1R inv ag | GLP-1R agonist | GLP1R cytotox | RORg inh
COc1ccc(CNC(=O)C(C)N(Cc2ccccc2OC)C(=O)c2snc(C(N)=O)c2N)cc1 (configuration not stated) | 24% | ? | 10% | -18% | 10µM*
Cc1cccc(NC(=S)NN2CCOCC2)c1C | 2% | 3% | -11% | -12% | 11µM*
Cc1cc(C(=O)Nc2ccccn2)cs1 | ? | -6% | -15% | -25% | 11µM*
O=C(c1ccccc1)c1sc(N2CCCCCC2)nc1-c1ccccc1 | -8% | 5µM* | 12% | 97% | -3%
COc1cc2c3nnc(-c4ccc(F)cc4)c-3cn(Cc3ccc(C)cc3)c2cc1OC | 4µM* | -6% | 3% | -4% | 5µM*
CN(c1ccccc1)S(=O)(=O)c1ccc(C(=O)Nc2nnc(C3CC3)o2)cc1 | 1µM* | 1% | -2% | 6% | 0.32µM*
Cc1cc(C(=O)NNc2ccc(F)cc2F)no1 | 0% | 2.8µM* | 0% | ? | 11%
CCOC(=O)C1Oc2ccccc2C(c2ccccc2)=C1C(C)=O (configuration not stated) | -5% | · | · | · | -11%
Cc1ccc(-c2n[nH]c(Cc3ccccc3)n2)cc1 | -4% | ? | 2% | -15% | 21%
COc1ccc(CCNC(=O)CS(=O)(=O)Cc2nc(-c3cccc(Cl)c3)oc2C)cc1OC | · | 13% | 0% | 4% | ·
C[C@@H](C(=O)O)c1ccc(N2Cc3ccccc3C2=O)cc1 | 2µM* | · | · | · | 1.1µM*
COc1ccccc1CC(=O)Nc1ccc2nc(Nc3cccc(Cl)c3)cc(C)c2c1 | · | ? | -1% | -19% | ·
CCOC(=O)c1c(C)[nH]c(C)c1S(=O)(=O)N1CCC(C(=O)NCc2ccc(N(C)C)cc2)CC1 | · | 5% | · | -5% | ·
CCN1CCN(C(c2ccc(SC)cc2)c2c(O)cc(C)n(CCOC)c2=O)CC1 (configuration not stated) | · | 2% | · | -9% | ·
O=C=Nc1ccc(Cc2ccc(N=C=O)cc2)cc1 | -7% | · | · | · | 9%
Cc1ccc(CN(Cc2ccco2)C(=O)c2oc3c(C)c(C)ccc3c2C)cc1 | · | ? | · | 15% | ·
Cc1ccc(-c2nc3cc(NC(=O)c4cc5ccccc5o4)ccc3o2)cc1Cl | · | 4% | · | 3% | ·
COc1ccc(-c2ccccc2C2C3C=CCCC3(C)C(=O)N2Cc2ccccc2)cc1 (configuration not stated) | -12% | · | · | · | ?
CCN(CC(=O)NC(=O)NCc1ccco1)Cc1ccccc1 | · | -25% | 16% | -3% | ·
CC(C)(C)c1ccc(C(=O)Nc2ccc(Oc3cccnc3)nc2)cc1 | ? | 8.9µM* | 0% | -5% | -37%
COc1ccc(Cn2c(-c3ccc(OC)cc3)nc3ccccc32)cc1 | ? | -1% | -11% | -13% | 11µM*
CCCCn1nnc(NC(=S)NC(=O)c2ccc(OCC)c([N+](=O)[O-])c2)n1 | 2.5µM* | 9% | -10% | -16% | 2.8µM*
CC(C)[C@@H](CC(=O)N[C@@H]1CCCC[C@H]1C(=O)N[C@H](CC(=O)N[C@@H](CCC(=O)O)CC(=O)O)Cc1c[nH]c2ccccc12)NC(=O)C[C@H](Cc1ccccc1)NC(=O)[C@@H]1CNCC[C@H]1N | -13% | · | · | · | -15%

Source: PubChem BioAssay
